Source: PubChem
This is one part of a sample in which hits are shown more often than they occur.
Tg IFNy HTS: T. gondii growth inhibition with IFN-gamma, primary screen, cell-based; activity change, negative = inhibition, % (test concentration not listed); hit rate 3.8% among 69,000; AID 1259416, 2018; Toxoplasma gondii growth in IFN-gamma-treated host cells; stronger effect = lower value; in the data active means activity change below about -70%, passing the limit was not always enough;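 further: host cells are HeLa cells infected with Toxoplasma gondii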
The depositor's hits bear a star; ! = not confirmed by another sample.

Screening CCOC(=O)CC1CCCCN1Cc1nnc(C)s1 (stereo not given) returned Tg IFNy HTS 2.1.
Screening CSc1ccc(NC(=O)N2CCC(c3nc(C(=O)N4CCCC4)c(C)o3)CC2)cc1 returned Tg IFNy HTS -84.4*.
Screening CN1CCN(C(=O)C2CNCCOC2)CC1 (stereo not given) returned Tg IFNy HTS -53.4.
Screening C=CCN1CC[C@@]2(CN(C3CCOC3)C[C@H]2c2ccccc2)C1=O (stereo not given in full) returned Tg IFNy HTS -10.9.
`COc1ccc(OCCc2cc(C3CCN(C(=O)c4ccccc4)C3)n[nH]2)cc1` (stereo not given) gave Tg IFNy HTS -8.2.
FC(F)(F)c1cc(Cl)c2nsnc2c1 was read as Tg IFNy HTS 53.6.
`Cc1cc(CN2C[C@H](OCC3CCOCC3)[C@@H]3COC[C@@H]32)oc1C` gave Tg IFNy HTS -2.4.
`COc1ccc(NC(=O)c2nnn(Cc3nc(-c4ccc(Cl)cc4)oc3C)c2C)cc1OC` gave Tg IFNy HTS -21.2.
Screening OCC1(CCc2ccccc2)CCN(c2ccc3ccccc3n2)CC1 returned Tg IFNy HTS -77.4*.
CC1=C(C(=O)NCCCc2ccccc2)C2(CCN(S(C)(=O)=O)CC2)OC1=O was read as Tg IFNy HTS 16.5.
`COc1ccc2c3c([nH]c2c1)[C@H](CO)N(C(=O)Nc1cccc(F)c1)CC31CCN(S(=O)(=O)c2cccc(C)c2)CC1` gave Tg IFNy HTS -53.8.
CNS(=O)(=O)c1ccc(CN2CCN(C)C(C(=O)O)C2)cc1 (stereo not given) was read as Tg IFNy HTS -0.8.
For CCN1C(=O)C2(CCN(C(=O)N(C)C)CC2)CC12CCN(C(=O)CC(C)C)CC2 the results were Tg IFNy HTS -21.5.
For CN1CCN(CCCN2c3ccccc3Sc3ccc(C(F)(F)F)cc32)CC1 the results were Tg IFNy HTS -79.8*!.
CCc1ncc2c(n1)CN(C(=O)c1cccc(-c3ncn[nH]3)c1)C2 was read as Tg IFNy HTS -0.6.
For COc1cccc(N(Cc2nc(-c3ccccc3)oc2C)S(=O)(=O)c2ccccc2)c1 the results were Tg IFNy HTS -50.3.
For CCN(CC)S(=O)(=O)c1ccc2c(c1)N(Cc1nc(-c3ccccc3)oc1C)C(=O)CS2 the results were Tg IFNy HTS -79.5*.
Screening COc1nc2c(c(-c3ccco3)c1C#N)Cc1cc(NC(C)=O)ccc1-2 returned Tg IFNy HTS 7.6.
Cc1nc(-c2ccccc2)c(C(=O)NCCCc2csc(N)n2)s1 was read as Tg IFNy HTS 0.8.
For CCCc1nc(N2CCC(NS(C)(=O)=O)CC2)c2cnn(C)c2n1 the results were Tg IFNy HTS 1.2.
`CC(C)N(Cc1ccccc1)C(=O)c1cc2cccnc2n(Cc2ccc(F)cc2)c1=O` gave Tg IFNy HTS -95.6*.
`Cc1cccc(NC(=O)Nc2ccc(-c3nc(-c4ccccc4)co3)cc2)c1` gave Tg IFNy HTS 5.9.
`Cc1ccc(-c2csc3nnc(SCC(=O)Nc4cccc(Cl)c4Cl)n23)cc1` gave Tg IFNy HTS -16.9.
Screening Cc1cccc(NC(=O)N2CCC(c3nc(C(=O)N(C)C)c(C)o3)CC2)c1C returned Tg IFNy HTS -13.3.
For Nc1nc(N)c2c(OCc3ccc(C(F)(F)F)cc3)cccc2n1 the results were Tg IFNy HTS -73.5*.
`CC(C)CC(=O)N1CCC(n2nnc3ccccc3c2=O)CC1` gave Tg IFNy HTS -46.0.
For CCCc1[nH]ncc1C(=O)N1CCCC(c2[nH]ncc2-c2ccc(F)cc2)C1 (stereo not given) the results were Tg IFNy HTS -7.8.
Screening COc1cccc(-c2nc(C)c(-c3ccc(SCc4ccc(Cl)cc4)nn3)s2)c1 returned Tg IFNy HTS -46.1.
For Cc1oc(-c2ccc(C(=O)NCCc3ccccc3)cc2)nc1CN1CCN(c2ccccc2)CC1 the results were Tg IFNy HTS -59.4.
COCC1CN(C(=O)Cc2ccccn2)Cc2c1cnn2C (stereo not given) was read as Tg IFNy HTS 52.4.
Screening Oc1ccc(Cl)c2cccnc12 returned Tg IFNy HTS 12.2.
Cc1ccc2c(n1)N(Cc1ccncc1)CCN(C(=O)N(C)C)C2 was read as Tg IFNy HTS 5.0.
`Cc1nnsc1C(=O)Nc1ccc(-n2nc(C(F)(F)F)cc2C(F)(F)F)cc1` gave Tg IFNy HTS -81.4*.
`COCC(NC(=O)Cc1cccnc1)c1ccnn1C` (stereo not given) gave Tg IFNy HTS -5.1.
CCC(C(=O)NCCN1CCCC1)n1c2ccccc2c2cnn(C)c(=O)c21 (stereo not given) was read as Tg IFNy HTS 63.3.
`Cn1cc(CN2CCC(C(O)(c3ccccc3)c3ccccc3)CC2)cn1` gave Tg IFNy HTS 4.3.
`CCN1CCOCC2(CCCN(C(=O)c3ccc4cc[nH]c4c3)C2)C1` (stereo not given) gave Tg IFNy HTS -0.4.
`CCCC[C@H](NC(=O)[C@@H]1[C@@H]2[C@H](CN1C(=O)[C@@H](NC(=O)NC1(CS(=O)(=O)C(C)(C)C)CCCCC1)C(C)(C)C)C2(C)C)C(=O)C(=O)NC1CC1` gave Tg IFNy HTS 15.7.
`CCOc1ccc(C2c3[nH]c4ccccc4c3CCN2C(=O)c2snnc2C)cc1` (stereo not given) gave Tg IFNy HTS -68.9.
`CC(C)(C)CC(C)(C)c1ccc(O)c(-n2nc3ccccc3n2)c1` gave Tg IFNy HTS -4.5.
Cc1ccc(NC(=O)Cn2ncc3c(N4CCN(c5ccccn5)CC4)ncnc32)cc1Cl was read as Tg IFNy HTS -73.7*.
For CC(=O)O/N=C1/C(=O)N(Cc2cc(Cl)ccc2Cl)c2ccc(Cl)cc21 the results were Tg IFNy HTS -79.2*.
`CN1CCC2(CCCN(Cc3ccncc3)CC2)C1=O` (stereo not given) gave Tg IFNy HTS 103.6.
